Bioassay records as filed in PubChem.
AmpC detergent – AmpC beta-lactamase inhibition with detergent present; P00811; Potency, µM (highest dose often 114 µM), for inactives: at the top dose activity change, negative = inhibition, most hits filed as inhibitors; AmpC hydrolysis of nitrocefin, absorbance 480 nm, 0.01% Triton; AID 485294; 370,000 tested, 0.041% active;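 further: 0% = no-compound wells and -100% = no-enzyme wells; nearly all actives have a fitted effect of over 25% in size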
Target sequence (P00811 whole entry, looked up): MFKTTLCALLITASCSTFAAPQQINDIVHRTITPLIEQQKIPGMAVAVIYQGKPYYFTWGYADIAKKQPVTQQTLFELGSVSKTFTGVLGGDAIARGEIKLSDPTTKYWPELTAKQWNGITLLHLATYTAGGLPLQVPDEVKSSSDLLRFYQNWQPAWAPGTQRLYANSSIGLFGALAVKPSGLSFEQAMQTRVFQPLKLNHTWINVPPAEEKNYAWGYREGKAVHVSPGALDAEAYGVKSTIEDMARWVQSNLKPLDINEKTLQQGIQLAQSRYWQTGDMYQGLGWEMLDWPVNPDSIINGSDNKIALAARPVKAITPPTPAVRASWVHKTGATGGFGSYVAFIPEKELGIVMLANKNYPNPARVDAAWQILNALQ
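AmpC (5.3 nM in the dispensed reagent) in 20 mM phosphate pH 7.0 with 0.01% (detergent screen) or 0.0001% Triton X-100 was preincubated with compounds for 15 min at room temperature. Nitrocefin was then added from an 800 uM solution, and hydrolysis was followed at 480 nm.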
LASV entry inh – blocks Lassa virus binding to or entry into cells; Lassa virus pseudotype entry inhibition, cell reporter; Potency, µM (series often up to 37.9 µM), without a hit: top-dose activity change, negative = inhibition, usual class: inhibitors; 300,000 tested, 1.2% active; AID 540256; calls by dose curve; tested in HEK293 cells; further: nearly all actives have a fitted effect of over 50% in size
AmpC no deterg – blocks E. coli AmpC beta-lactamase in detergent-free assay. AmpC nitrocefin hydrolysis, absorbance 480 nm, 0.0001% Triton. Potency, µM (top dose mostly 57.1 µM), for the others: at the highest dose activity change, negative = inhibition, actives largely listed as inhibitors. 330,000 tested, 0.52% active. AID 485341;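 further: plate controls were no compound for no effect and no enzyme for full effect; nearly all actives have a fitted effect of over 20% in size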
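20 mM phosphate pH 7.0 + 0.01% (detergent screen) or 0.0001% Triton X-100; 5.3 nM AmpC reagent; cpd preinc 15 min RT; nitrocefin (800 uM stock) to start; A480 q20 s × 4 min; Activity was normalised to no-enzyme and no-compound control wells.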
MARV entry inh – Marburg virus entry inhibition; Marburg virus pseudotyped entry inhibition, cell reporter; Potency, µM (highest dose often 37.8 µM), without a hit: at the highest dose activity change, negative = inhibition, most hits filed as inhibitors; 300,000 tested, 1.8% active; AID 540276; calls by dose curve; tested in HEK293 cells
AMA1 RON2 block – disrupts binding of P. falciparum AMA1 to RON2. AlphaScreen AMA1-biotinylated RON2 peptide binding. Potency, µM (highest dose often 58.2 µM), for inactives: at the top dose activity change, negative = inhibition, usual class: inhibitors. 360,000 tested, 0.2% active;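 further: 0% = vehicle wells and -100% = peptide control; nearly all actives have a fitted effect of over 45% in size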
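AMA1 (3D7) with his tag at 25 nM final met compounds first, then biotinylated RON2 peptide at 25 nM; detection used donor plus acceptor beads, 10 µg/mL apiece, read by AlphaScreen after 30 min at room temperature.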
An asterisk follows results filed as active; ? = inconclusive; · = not tested or not shown; ! = not active in a repeat; [ ] = remark or other dose. This is a sample that favours compounds with a hit; in the whole collection about 2.3% have one here. Unless noted, the call rests on the fitted dose curve; in most records, active means well fitted curve in the direction sought with a large enough effect; inconclusive means small, poorly fitted or top-dose-only effect, or another doubt; inactive means no such curve, though single readings can be large; an effect the other way counts as inactive or inconclusive. Unless noted, on the % scale 0 is the no-effect control and ±100 the full control effect; potency means the concentration at half of the fitted maximal effect.

SMILES	AmpC detergent	LASV entry inh	AmpC no deterg	MARV entry inh	AMA1 RON2 block
O=C(CN1CCN(c2ccccc2)CC1)N1N=CCC1c1ccccc1 (configuration not stated)	-10%	5%	18%	-2%	2%
CC(C)C(=O)Nc1ccc(NC(=O)c2cccnc2)cn1	0%	9%	-14%	-2%	0%
COc1cc(NC(=O)c2ccc(C(C)(C)C)cc2)c(OC)cc1NC(=O)CN1CCCCC1	5%	10µM*	-9%	?	-11%
Nc1nc(N)c2nc(CNc3ccc(C(=O)NC(CCC(=O)O)C(=O)O)cc3)cnc2n1 (configuration not stated)	0%	?	-24%	0.022µM*!	·
COc1ccc(N(C(=O)Cn2nnc(-c3ccc(F)cc3)n2)C(C)C(=O)NC2CCCC2)cc1 (configuration not stated)	1%	12%[46.1 µM]	70%	?	13%
O=C(O)C1Nc2c(O)cc(Cl)c([N+](=O)[O-])c2C2C=CCC12 (configuration not stated)	40µM*	·	7.1µM*	·	2.2µM*
CCCNC(=O)OC[C@H]1O[C@H](CCO/N=C2\C[C@@H](O)[C@@H](O)[C@@H]3[C@@H]4C(=O)N(CC)C(=O)[C@@H]4CC[C@@H]23)C=C[C@@H]1Oc1ccc(OC)cc1	·	·	·	0%[14.2 µM]	·
Cc1ccc(C(=O)C(C(=O)/C=C/c2ccccc2)=C2SCCCS2)cc1	?	22µM*	-20%	?	-28%
N#CC1=C(N)Oc2cc(N)ccc2C1c1cccnc1 (configuration not stated)	?	-1%	-16%	16µM*	-4%[2.32 µM]
O=C1OC2(CCCCC2)CC2=C1[C@H]1O[C@](c3ccsc3)(Cc3c1ccc1ccccc31)O2	·	?	·	2%[14.2 µM]	·
COCc1[nH]nc2c1[C@@H](c1sccc1C)C(C#N)=C(N)O2	·	·	·	-12%	·
Cc1ccc(C(=O)Nc2nc(C)c(C(=O)Nc3ccc4c(c3)CCC4)s2)cc1	-11%	?	-27%	1.1µM*	-10%
Cc1ccn2cc(CNC(=O)c3cccs3)nc2c1	?	·	3.5µM*	·	0%
O=C(c1ccccc1)C(CN1CCCC1)c1ccccc1 (configuration not stated)	2%	7.9µM*	-8%	7.1µM*	6%
O=C(OC1CNC(C#Cc2cc3ncnc(Nc4ccc5c(ccn5Cc5cc(F)ccc5F)c4)c3s2)C1)N1CCOCC1 (configuration not stated)	·	4µM*	·	·	·
COC(=O)c1c(C(=O)OC)c2c3cc(OC)c(OC)cc3ccn2c1C(=O)OC	·	?	·	23%[14.2 µM]	·
Cc1cc(C)nc(NN=C(c2ccccc2)c2ccccc2)n1	-1%	?	9%	10µM*	8%
Cc1cc(S(=O)(=O)NCCCn2ccnc2)c(C)cc1Cl	?	5%[46.1 µM]	1%	-12%[46.1 µM]	-6%
CCOC(=O)C1=C(N)n2c(s/c(=C/c3ccco3)c2=O)=C(C(=O)OCC)C1c1ccco1 (configuration not stated)	·	·	·	-18%	·
CC(=O)NC(=S)Nc1ccc(NC(=O)c2cccs2)cc1	-15%	?	-8%	?	-12%
O=C(CCN=C1NS(=O)(=O)c2ccccc21)OCC(=O)c1ccccc1Cl	4%	?	40µM*	-15%	0%
O=C(NC1CCCCC1)C(c1ccccn1)N(C(=O)Cc1cccs1)c1ccc(Cl)cc1 (configuration not stated)	-15%	-27%	79%	10µM*	-22%
S=C(NN=C(c1ccccc1)c1ccccn1)N(Cc1ccccn1)Cc1ccccn1	·	?	·	0.63µM*	11µM*
CSc1cccc(NC(=S)N2CCCN(Cc3cccc(Cl)c3)C2)c1	0%	?	-37%	4.5µM*	16%
COc1cccc(CNc2ncnc3cc(OC)c(OC)cc23)c1	5%	-12%	3.2µM*	?	0%
SMILES	AmpC detergent	LASV entry inh	AmpC no deterg	MARV entry inh	AMA1 RON2 block
COc1ccc(NC(=O)c2ccco2)cc1NC(=O)c1cccc(OC(C)C)c1	-9%	10µM*	21%	?	-12%
CCOC(=O)C1NC2CCC(OCC)CC2C1CCCN1C(=O)C2=C(CCCC2)C1=O (configuration not stated)	·	·	·	-4%	·
N#CC(=C1C=CC(=NO)C(Cl)=C1)c1ccc(Cl)cc1	·	?	·	-21%	?
C=CCOC(=O)C1=C(C)NC(C)=C(C(=O)OCC=C)C1c1cn(-c2ccccc2)nc1-c1ccco1	?	-5%	16µM*	?	0%
C/C(=N/NC(=O)COc1ccc(C(C)(C)C)cc1)c1ccc(N2CCOCC2)cc1	·	0.56µM*	·	-4%	56%
Cc1cc(C)c(/C=N/NC(=O)c2nnn(-c3nonc3N)c2CN2CCC(C)CC2)c(C)c1	2%	?	-6%	?	35%
Cc1ccc(N2C(=O)CS(=O)(=O)C23C(=O)N(Cc2ccccc2F)c2ccccc23)cc1Cl (configuration not stated)	8%	?	·	?	·
COc1ccc(CCNC(=O)Cc2c(C)c3cc4c(C)coc4cc3oc2=O)cc1OC	26%	?	·	10%[46.1 µM]	·
Cc1ccccc1C(=O)OCc1cc(=O)n2nc(C3CC3)sc2n1	10%	1%[46.1 µM]	·	·	·
COc1ccc(S(=O)(=O)Nc2ccc3oc(C)c(C(=O)O)c3c2)cc1	-7%	·	-28%	-1%	-6%
COC(=O)C1=C(C)N(Cc2ccccc2)C(=S)NC1c1cccc(F)c1 (configuration not stated)	·	·	·	48%[14.2 µM]	·
Cc1ccc(/C=C/C2=Cc3c(sc(NC(=O)CSc4n[nH]c(N)n4)c3C#N)C(C)(C)C2)o1	-7%	·	13µM*	·	·
NC1(C(=O)O)CCCc2ccc(N(CCCl)CCCl)cc21 (configuration not stated)	·	?	·	10µM*	-19%
CCCCCN(C(=O)CCC(=O)OCC(=O)N(C)c1ccccc1)c1c(N)n(CCCC)c(=O)[nH]c1=O	1%	-5%	137%	?	3%
CCOc1cc(/C=N/NC(=O)COc2ccc(Cl)cc2)ccc1OS(=O)(=O)c1ccccc1	-1%	?	-28%	6.5µM*	6%
Cc1cccc(C)c1NC(=O)c1oc2c(c1C)-c1nn(Cc3ccccc3)cc1CC2	-5%	-8%[46.1 µM]	·	·	·
Cc1cccc(N=N/C(=C\O)C(=O)c2ccc(Br)cc2)c1	-8%	5.6µM*	-32%	7.9µM*	-8%
CCCCCNC(=O)c1cccc(S(=O)(=O)N2CC3(C)CC2CC(C)(C)C3)c1 (configuration not stated)	-19%	13µM*	-23%	?	7%
